In PubChem BioAssay AID602440 (Sanford-Burnham Center for Chemical Genomics, 2012):
Out of some 360,000 compounds screened, about 2,300 (0.64%) were called active. The full list was thinned out, with actives kept by preference. Values without a mark were called inactive. Cut-off read from the data, not from the text of the source: active = inhibition mostly above about 40% (no sharp cut-off); inactive = mostly below about 27%.

These compounds were tested against Sentrin-specific protease 8 (Homo sapiens) (UniProt Q96LD8) (assay: blockers of SENP8 deneddylase activity – biochemical, fluorescence, Nedd8 protein substrate, uHTS, primary screen (AID 602440)). Conditions: recombinant SENP8, Nedd8 substrate fluorescence; at 20 µM; hits give high values.
Sentrin-specific protease 8 (Homo sapiens), sequence (Q96LD8 whole entry, looked up): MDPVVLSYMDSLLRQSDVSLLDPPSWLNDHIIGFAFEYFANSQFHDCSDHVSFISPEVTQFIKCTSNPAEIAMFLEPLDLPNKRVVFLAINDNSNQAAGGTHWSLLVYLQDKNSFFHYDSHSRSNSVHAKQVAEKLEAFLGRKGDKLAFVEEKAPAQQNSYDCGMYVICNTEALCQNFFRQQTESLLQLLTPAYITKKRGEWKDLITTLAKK

SMILES	inhibition
CCOC(=O)c1cc(NC(=O)SCC(=O)O)c(C)nc1C	-84.4%
NC(=O)C1CCN(CC(O)CSc2ccc(F)cc2)CC1 (stereo unspecified)	17%
CCc1nnc(NC(=O)CCN(c2ccc(C)cc2)S(=O)(=O)c2ccccc2)s1	14.8%
Cc1ccc(-c2nn(-c3ccccc3)cc2/C=C/C(=O)Nc2cccc(S(N)(=O)=O)c2)cc1	-81.3%
CC(=O)Nc1ccc(OCCC[n+]2cccc(C(=O)[O-])c2)cc1	7.7%
CCc1ccccc1NC(=O)[C@@H]1CCC(=O)N1C1OC(=O)c2c1ccc(OC)c2OC (stereo partly specified)	58.1% (active)
O=[N+]([O-])c1ccc(COc2ccccc2CN2CCOCC2)cc1	-0.2%
Cc1ccccc1CN1CCN(C(=O)c2cccc(F)c2)CC1	17.2%
COc1ccc(CN2CN(C(C)C)CSC2=S)cc1	6.1%
C/C(=N/NC(=O)c1ccc(Br)o1)c1ccc(C)o1	-3.6%
CC(=O)NC(CC(=O)O)c1ccc(F)cc1 (stereo unspecified)	-2%
CCN(CC)C(=O)CSc1nc2ccccc2n1CC(=O)N1CCN(c2ccccc2OC)CC1	33.5%
Cc1c(NS(=O)(=O)c2cccc(C(=O)Nc3ccc(SC(F)F)cc3)c2)c(=O)n(-c2ccccc2)n1C	-1.9%
CCC(C)(C)NC(=O)C(c1ccc(O)cc1)N(Cc1ccco1)C(=O)CCC(=O)Nc1ccccn1 (stereo unspecified)	-20.6%
CCCC1CCC(=NNC(=S)NCCc2ccccc2)CC1 (stereo unspecified)	45.2% (active)
CCc1ccc(-c2nnn(Cc3nc4ccccc4s3)n2)cc1	14%
CC(C)C[C@H](NC(=O)N1CC(=O)Nc2ccccc21)C(=O)N[C@H](Cc1ccccc1)C(=O)O	28.1%
O=C(c1cccc(F)c1)N1CCN(c2ccc([N+](=O)[O-])c3cccnc23)CC1	41.3% (active)
COc1cc(C(=S)N2CCOCC2)cc(OC)c1OC(=O)c1cc([N+](=O)[O-])cc([N+](=O)[O-])c1	40.9% (active)
CC(NC(=O)C1CCC(CNc2c(N3CCOCC3)c(=O)c2=O)CC1)c1ccccc1 (stereo unspecified)	9.1%
CC1CCN(c2ccc(C(=O)NCc3ccc4c(c3)OCO4)cc2[N+](=O)[O-])CC1	20.8%
CC(C)Cc1nnc(NC(=O)CCC(=O)Nc2ccc3cn[nH]c3c2)s1	42.9% (active)
COC(=O)N(C)C[C@@H]1OCc2cnnn2CCCC(=O)N([C@@H](C)CO)C[C@@H]1C	18.6%

SMILES	inhibition
O=C(N=C1SC2CS(=O)(=O)CC2N1Cc1ccccc1)c1ccccc1 (stereo unspecified)	13.8%
CCNc1nc(N)nc(Oc2ccc(OCC)nn2)n1	6.3%
Cc1ccccc1C(=O)NNC(=O)CN1C(=O)c2ccccc2C1=O	21.1%
CCOCCCn1c(SCC(=O)Nc2cc(OC)ccc2OC)nc2ccccc2c1=O	-19.4%
CCOc1ccc(NC(=O)CCNC(=O)c2ccc(Br)cc2)cc1	0.3%
COc1cc2c(cc1OC)C(=O)NCC(C)(C)O2	15.5%
CC(C)CC(=O)N=C1SC2CS(=O)(=O)CC2N1CCc1ccccc1 (stereo unspecified)	42% (active)
CONC(=O)c1cc(OCC(F)(F)F)ccc1OCC(F)(F)F	21.1%
CCN(CC)c1ccc(S(=O)(=O)N2CCCCC2)cc1NC(=O)C1=COCCO1	5.2%
COc1ccc(Br)cc1/C=N/Nc1ccc(S(=O)(=O)Nc2ccccc2C(=O)O)cc1[N+](=O)[O-]	46.4% (active)
O=C(c1ccccc1)N1CCN(c2ccc([N+](=O)[O-])c(NCc3ccco3)c2)CC1	41.8% (active)
CCCCC1=CC2=CC(=O)C(C)(OC(=O)CC)C(=O)C2=CN1CCCOC(C)C (stereo unspecified)	-190%
CC(C)c1ccc(S(=O)(=O)N2CCN(C(=O)c3ccc(N4CCCC4)c([N+](=O)[O-])c3)CC2)cc1	11.9%
COc1ccc(C(=O)NC(=S)N2CCNC(=O)C2CC(=O)OC(C)C)cc1 (stereo unspecified)	-6.1%
O=C1[C@@H](c2ccccc2)[C@@H](c2ccccc2)N1c1cccnc1	-26.4%
COc1c(F)c(F)c(C(=O)O)c(Nc2ccccc2C)c1F	4.1%
Cc1ccc(S(=O)(=O)n2oc(=O)c(C3CCCCC3)c2N)cc1	7.6%
COc1ccc2[nH]c3c(c2c1)CCN1C(=O)C(CC(=O)NCCc2ccccn2)C[C@H](C(=O)N2CCOCC2)[C@@]31C (stereo partly specified)	-3.3%
CCCc1nc(SCC(=O)Nc2ccccc2OC)c2c(=O)n(C)c(=O)n(C)c2n1	10.5%
CN1CCN(S(=O)(=O)c2ccc(N3CCN(c4ccccc4O)CC3)c([N+](=O)[O-])c2)CC1	39.2% (active)
COc1cc(N2CCCC2)c(OC)cc1/C=C(/C#N)c1cccc(Br)c1	75.3% (active)
Cc1cc([N+](=O)[O-])c(N2CCC[C@@H]2C(=O)O)c([N+](=O)[O-])c1	2.1%
Cc1ccc(S(=O)(=O)NC(=O)COc2ccccc2C)cc1	12.8%

SMILES	inhibition
O=C(C/C(=N\NC(=O)c1ccccc1Br)C(F)(F)F)c1cccs1	25.6%
OCC1(Cc2ccccc2)CCN(Cc2cc3ccccc3o2)CC1	3.7%
CCN(CC)S(=O)(=O)c1ccc2c3c(cccc13)C(=O)S2	-49.2%
Cc1c(NC(=O)Nc2cccc([N+](=O)[O-])c2)c(=O)n(-c2ccccc2)n1C	9.3%
O=C(c1ccc(S(=O)(=O)NCc2ccco2)cc1)N1CCN(c2ccccc2)CC1	17.9%
CCCCOc1ccc(C(=O)NCC(=O)OCC(=O)N2CCN(S(=O)(=O)c3ccc(C)cc3C)CC2)cc1	7.7%
NCCCCC(C(=O)O)N(C(=O)OCc1ccccc1)C(=O)OCc1ccccc1 (stereo unspecified)	15.2%
CCOC(=O)c1ccc(N2C(=O)CC(N3CC(C)OC(C)C3)C2=O)cc1 (stereo unspecified)	14%
N#Cc1ccc(C(C(=O)NCc2ccccc2)n2c(=O)c(-c3ccco3)nc3ccccc32)cc1 (stereo unspecified)	-432%
Cc1cc(C)cc(NC(=O)CCN2C(=O)c3ccccc3C2=O)c1	8.2%
Cc1ccc(F)cc1NC(=O)c1cccc(N(C)C)c1	-82.7%
Cc1ccc(NS(=O)(=O)c2ccc3c(c2)oc(=O)n3C)c(C)c1	12.2%
O=[N+]([O-])c1c(NCCO)cc(Sc2nc3ccccc3s2)c2nonc12	75.9% (active)
O=C(NC1CCN(S(=O)(=O)c2ccc(F)cc2)CC1)c1ccccc1	15.3%
COc1cc(C(=S)N2CCOCC2)cc(OC)c1OC(=O)c1ccc([N+](=O)[O-])cc1[N+](=O)[O-]	11.9%
Cc1cccc(C)c1NC(=O)C(c1cccc2ccccc12)n1c(=O)c(-c2ccco2)nc2ccccc21 (stereo unspecified)	-458%
Cc1oc2c(c1C(=O)N1CCOCC1)C(=O)c1ccccc1C2=O	61.3% (active)
Cn1nc(C(F)(F)F)c(C(=O)Nc2cccc(C(F)(F)F)c2)c1SCc1ccc(Cl)cc1	5.4%
O=S(=O)(Nc1ccc(-n2cnnn2)cc1)c1ccc(Cl)cc1	5.5%
CCN(CC)CCOC(=O)c1ccc(NC(=O)CNC(=O)c2ccccc2)cc1	7%
CC(C)N(C(=O)[C@H]1C[C@H](CC(=O)NC(C)(C)C)C(=O)N2CCc3c([nH]c4ccc(Cl)cc34)[C@]12C)C(C)C	19%
O=[N+]([O-])c1ccc(N2CCSCC2)cc1O	57% (active)
COc1ccc(C(=O)NN2C(=O)C3C(c4ccccc4)C=CC(c4ccccc4)C3C2=O)cc1 (stereo unspecified)	7%

SMILES	inhibition
CN(C)CCCn1c(SCCN2C(=O)c3ccccc3C2=O)nc2ccccc2c1=O	2.7%
O=C(CSc1nnnn1C1CCCC1)Nc1ccc2c(c1)OCCO2	7%
CCOC(=O)CNC(=O)CN1C(=O)CCSc2ccccc21	16.5%
COc1ccccc1S(=O)(=O)c1c(C)cc(C)[nH]c1=O	-5.8%
COc1cc(OC)cc(C(=O)NCC(=O)OCc2csc(-c3ccccc3)n2)c1	15.3%
CC1=C/C(=N\OS(=O)(=O)c2ccccc2)C=CC1=O	52.9% (active)
OC(COCC1COc2ccccc2O1)CN1CCN(c2ccc(F)cc2)CC1 (stereo unspecified)	16.7%
COc1cc(C(F)(F)F)c(C(=O)N(C)c2ccc(Cl)cc2)cn1	-0.9%
Cc1ccc(N(C(=O)CC2NC(=O)NC2=O)C2(C(=O)NC3CCCC3)CCCCC2)cc1 (stereo unspecified)	21.4%
Cc1ccc(Nc2nc(CSc3nnc(-c4ccncc4)n3-c3ccccc3C)cs2)cc1	11.2%
COc1cc(NC(=O)COC(=O)c2ccc([N+](=O)[O-])s2)cc(OC)c1OC	26.8%
COCCCNC(=O)CNC(=S)N(Cc1cc(OC)c(OC)c(OC)c1)C1CCCC1	4.9%
Cc1ccc(S(=O)(=O)/N=C2\C=C(NS(=O)(=O)c3ccc(C)cc3)C(=O)c3ccccc32)cc1	89.9% (active)
COC(=O)Cn1c(=NC(=O)c2cc(OC)c(OC)c(OC)c2)sc2cc(OC)ccc21	-398%
Cc1ccc(C(=O)c2ccc(N3CCN(C)CC3)c([N+](=O)[O-])c2)cc1	47.4% (active)
Cc1ccc(C2=Nc3c(ccc4ccccc34)C(c3ccncc3)=NN2)cc1	-6.5%
CCOCCCn1c(NN)nc2ccccc2c1=O	34% (active)
CCCN=C1NC(=O)C(CC(=O)NCCc2ccc(OC)c(OC)c2)S1 (stereo unspecified)	16.5%
Cc1cc(C)cc(OCC(=O)Nc2ccc(N3CCOCC3)cc2N2CCOCC2)c1	17.3%
CCOc1c(Br)cc(/C=C2\C(=O)N(CCC#N)N=C2C)cc1OC	50.8% (active)
COc1ccc(NS(=O)(=O)c2cc(NC(=O)CC(=O)c3ccc([N+](=O)[O-])cc3)ccc2C)cc1	6.3%
COC(=O)C(C)n1cnc2c(nnn2-c2ccc(F)cc2)c1=O (stereo unspecified)	4.4%
